Drawing on PubChem BioAssay (EPA / NIEHS), this text covers outcome and AC50 for six molecules.

SMILES strings stand for the structures. Active and inactive are the calls of the source. How the source made its calls: active means hit-call score of the fitted dose curve at least 0.9, where 1 is the maximum; inactive means score below 0.9.

Assay [1] is described as follows: ATG_CRE_CIS: Attagene CIS-FACTORIAL HepG2 Assay for human cAMP Responsive Element (CRE) binding protein 3 (AID 2282926). The following applies: HepG2 CRE cis-reporter, Attagene multiplexed mRNA; actives raise or lower the signal. A digest of the protocol:
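Cells carrying cis-regulated reporter constructs respond through their own endogenous factors. After 24 h treatment, RNA is reverse-transcribed, amplified, labelled and sized by capillary electrophoresis; up- and down-regulation are both scored against vehicle.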

Assay [2] is described as follows: ATG_CMV_CIS: Attagene CIS-FACTORIAL HepG2 Assay for human CMV (Internal Marker) (AID 2282928).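 Further: endpoint acts as a background internal control marker rather than a target.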 As to conditions: HepG2 CMV promoter reporter, transcription factor profiling; actives raise or lower the signal. The method, boiled down:
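Reporter transcripts from transfected HepG2 cells are isolated after 24 h of chemical dosing, reverse-transcribed and amplified. Fragments labeled with 6-FAM are cut with HpaI and quantified by capillary electrophoresis; DMSO defines baseline.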

The nature of assay [3]: ATG_DR4_LXR_CIS: Attagene CIS-FACTORIAL HepG2 Assay for human Liver X Receptor (LXR), DR4 submotif (AID 2282929). As to conditions: HepG2 Attagene DR4 cis-reporter, mRNA transcription; actives raise or lower the signal. A digest of the protocol:
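Endogenous factor activity at a DR4 cis-element is read as reporter mRNA in transiently transfected HepG2 cells. Exposure lasts 24 h; transcripts are amplified, fluorescently labelled and sized by capillary electrophoresis, with DMSO as baseline.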

Assay [4] can be described thus: ATG_AP_2_CIS: Attagene CIS-FACTORIAL HepG2 Assay for human Activator Protein 2 (AP-2) (AID 2282932). As to conditions: HepG2 AP-2 cis-reporter, Attagene transcription factor profiling; actives raise or lower the signal. The method, boiled down:
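Liver-derived HepG2 line, cis-reporter system measuring endogenous factors; 24 h dosing; reporter mRNA detected by fluorescent RT-PCR and capillary electrophoresis.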

Assay [5] is described as follows: ATG_BRE_CIS: Attagene CIS-FACTORIAL HepG2 Assay for human Bone Morphogenetic Protein (BMP) Response Element (BRE) (AID 2282933). As to conditions: HepG2 BMP response element reporter, Attagene transcription factor profiling; actives raise or lower the signal. A digest of the protocol:
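After a 24 h chemical treatment, transiently transfected HepG2 cells were lysed for RNA; reporter transcripts were quantified by fluorescent RT-PCR and capillary electrophoresis, normalised to DMSO.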

In assay [6] the target is Retinoic acid receptor alpha (Homo sapiens) (UniProt P10276). Briefly: ATG_DR5_RAR_CIS: Attagene CIS-FACTORIAL HepG2 Assay for human Retinoic Acid Receptor Alpha (RARE), DR5 submotif (AID 2282934). As to conditions: HepG2 Attagene cis-factorial RARE DR5 reporter, mRNA; actives raise or lower the signal. A digest of the protocol: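 Read-out: DR5-driven reporter transcript measured by RT-PCR, 6-FAM primer extension, HpaI digest and capillary electrophoresis. Human HepG2 liver cells carry transiently transfected cis-element reporter constructs; dosing lasts 24 h. Gain or loss of signal fitted against DMSO baseline.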
Chain of Retinoic acid receptor alpha (Homo sapiens) (P10276 whole entry, looked up): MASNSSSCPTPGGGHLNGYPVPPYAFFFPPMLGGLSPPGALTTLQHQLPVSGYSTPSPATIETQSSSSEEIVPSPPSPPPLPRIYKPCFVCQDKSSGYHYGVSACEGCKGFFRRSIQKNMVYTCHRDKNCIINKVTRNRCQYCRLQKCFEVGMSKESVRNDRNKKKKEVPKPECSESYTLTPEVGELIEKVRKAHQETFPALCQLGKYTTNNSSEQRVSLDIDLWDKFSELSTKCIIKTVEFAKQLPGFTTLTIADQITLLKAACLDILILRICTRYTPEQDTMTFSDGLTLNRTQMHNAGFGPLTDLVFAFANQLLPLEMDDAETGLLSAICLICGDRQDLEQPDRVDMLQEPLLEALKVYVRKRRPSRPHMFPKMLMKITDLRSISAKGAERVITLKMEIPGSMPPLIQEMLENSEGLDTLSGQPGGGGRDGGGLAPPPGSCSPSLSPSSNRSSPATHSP

Assay [7] has as its target Transcription factor E2F1 (Homo sapiens) (UniProt Q01094). Briefly: ATG_E2F_CIS: Attagene CIS-FACTORIAL HepG2 Assay for human E2F Transcription Factor 1 (AID 2282935). As to conditions: HepG2 Attagene cis-reporter, E2F reporter RNA transcripts; actives raise or lower the signal. A digest of the protocol: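 Liver-derived HepG2 cells expressing transfected promoter-driven reporter units received test chemical for 24 hours. Signal gains or losses were fitted bidirectionally against DMSO.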

Assay [8] can be described thus: ATG_E_Box_CIS: Attagene CIS-FACTORIAL HepG2 Assay for human Enhancer Box (E-box) (AID 2282936). The following applies: HepG2 E-box cis-reporter transcription, actives raise or lower the signal. The method, boiled down:
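In this cell-based setup, HepG2 cells bearing transfected promoter-driven reporter units were exposed to chemicals for 24 h; reporter transcripts were amplified, 6-FAM-labelled, cut with HpaI and sized by capillary electrophoresis.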

A short description of assay [9]: ATG_M_61_CIS: Attagene CIS-FACTORIAL HepG2 Assay for M61 Transcription Factor (Internal Marker) (AID 2282937). The following applies: HepG2 Attagene CIS-FACTORIAL M61 internal marker reporter; actives raise or lower the signal. A digest of the protocol:
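This endpoint serves as an internal background control within a multiplexed HepG2 cis-reporter panel. Cells are exposed for 24 h; reporter mRNA is amplified, fluorescently labelled and sized by capillary electrophoresis, with DMSO as negative control.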

The nature of assay [10]: ATG_EGR_CIS: Attagene CIS-FACTORIAL HepG2 Assay for human Early Growth Response 1 (EGR1) (AID 2282938). As to conditions: HepG2 Attagene CIS-FACTORIAL EGR reporter mRNA; actives raise or lower the signal. A digest of the protocol:
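HepG2, transient MRTU transfection (cis promoters), 24 h compound. RNA → RT (oligo-dT) → PCR → 6-FAM labelling → HpaI cut → CE fluorescence. Bidirectional fit, DMSO baseline.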

The nature of assay [11]: ATG_M_19_CIS: Attagene CIS-FACTORIAL HepG2 Assay for M19 Transcription Factor (Internal Marker) (AID 2282939). The following applies: HepG2 Attagene CIS-FACTORIAL M19 internal marker reporter; actives raise or lower the signal. The method, boiled down:
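In this multiplexed cell assay, transiently transfected HepG2 reporter units report endogenous transcription-factor activity; after 24 hours of treatment, labelled reporter cDNA fragments are quantified by capillary electrophoresis and fitted bidirectionally against DMSO.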

Assay [12] can be described thus: ATG_Ets_CIS: Attagene CIS-FACTORIAL HepG2 Assay for human Erythroblast Transformation Specific (ETS) (AID 2282941). As to conditions: HepG2 ETS cis-reporter transcription, actives raise or lower the signal. The method, boiled down:
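Bidirectional fit versus DMSO of reporter mRNA signal, detected by RT-PCR and capillary electrophoresis in HepG2 cells transiently transfected with cis-element reporters and dosed 24 h.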

For assay [13], the target named is Hepatocyte nuclear factor 3-beta (Homo sapiens) (UniProt Q9Y261). Put plainly: ATG_FoxA2_CIS: Attagene CIS-FACTORIAL HepG2 Assay for human Forkhead box A2 (FOXA2) (AID 2282942). As to conditions: HepG2 cis-reporter transcription factor activity, 24 h; actives raise or lower the signal. The method, boiled down:
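Cells: HepG2, transient multiplex reporter transfection. Exposure 24 h. Detection: reporter-specific RT-PCR, fluorescent labelling, restriction digest, capillary electrophoresis. Analysis: bidirectional curve fit, DMSO as negative control.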

Assay [14] is described as follows: ATG_FoxO_CIS: Attagene CIS-FACTORIAL HepG2 Assay for human Forkhead box O (FoxO) (AID 2282943). As to conditions: HepG2 Attagene cis-reporter, FoxO element, mRNA; actives raise or lower the signal. A digest of the protocol: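 Read-out: fluorescence of 6-FAM-labelled reporter cDNA fragments resolved by capillary electrophoresis. Transiently transfected HepG2 cells were dosed for 24 h; activity fitted in both directions relative to DMSO controls.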

Assay [15] in a line: ATG_GATA_CIS: Attagene CIS-FACTORIAL HepG2 Assay for human GATA Binding Protein (AID 2282944). As to conditions: HepG2 GATA cis-element reporter, Attagene multiplex mRNA; actives raise or lower the signal. The method, boiled down: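 Measures endogenous transcription factor-driven reporter mRNA in HepG2 cells transiently carrying cis-regulated constructs. 24 h dosing; RNA via oligo(dT) reverse transcription, PCR, HpaI digestion, capillary electrophoresis; fitted relative to DMSO.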

Assay [16] can be described thus: ATG_GLI_CIS: Attagene CIS-FACTORIAL HepG2 Assay for human Zinc Finger Protein GLI1 (AID 2282945). The following applies: HepG2, Attagene cis-factorial reporter mRNA, GLI element; actives raise or lower the signal. A digest of the protocol:
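Transiently transfected HepG2 cells report endogenous transcription factor activity via cis-element-driven reporter units. After 24 h compound exposure, reporter mRNA was measured by RT-PCR with capillary electrophoresis; bidirectional fitting against DMSO baseline.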

Assay [17] addresses Aryl hydrocarbon receptor (Homo sapiens) (UniProt P35869). Put plainly: ATG_Ahr_CIS: Attagene CIS-FACTORIAL HepG2 Assay for human Aryl Hydrocarbon Receptor (Ahr) (AID 2282930). The following applies: HepG2 AhR cis-factorial reporter transcription; actives raise or lower the signal. The method, boiled down:
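Read-out: reporter mRNA quantified by RT-PCR with fluorescent primer extension and capillary electrophoresis. Human HepG2 liver cells carried transfected cis-promoter reporter units and were exposed to chemical for 24 h; gain or loss fitted relative to DMSO.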

Assay [18] is described as follows: ATG_ERE_CIS: Attagene CIS-FACTORIAL HepG2 Assay for Estrogen Response Element (ERE) (AID 2282940). The following applies: HepG2 ERE cis-reporter, Attagene RNA transcript; actives raise or lower the signal. A digest of the protocol: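 Measuring endogenous transcription factor output, the assay doses transfected HepG2 cells for 24 hours and quantifies reporter transcripts by fluorescent RT-PCR and capillary electrophoresis, with DMSO as baseline.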

A short description of assay [19]: ATG_AP_1_CIS: Attagene CIS-FACTORIAL HepG2 Assay for human Activator Protein 1 (AP-1) (AID 2282931). As to conditions: HepG2 Attagene cis-factorial AP-1 reporter mRNA; actives raise or lower the signal. A digest of the protocol: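 Fluorescence of labelled PCR fragments separated by capillary electrophoresis gives reporter mRNA levels. HepG2 with transfected cis-regulated reporter units, 24 h exposure; DMSO serves as baseline for bidirectional curve fits.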

Chain of Transcription factor E2F1 (Homo sapiens) (Q01094 whole entry, looked up): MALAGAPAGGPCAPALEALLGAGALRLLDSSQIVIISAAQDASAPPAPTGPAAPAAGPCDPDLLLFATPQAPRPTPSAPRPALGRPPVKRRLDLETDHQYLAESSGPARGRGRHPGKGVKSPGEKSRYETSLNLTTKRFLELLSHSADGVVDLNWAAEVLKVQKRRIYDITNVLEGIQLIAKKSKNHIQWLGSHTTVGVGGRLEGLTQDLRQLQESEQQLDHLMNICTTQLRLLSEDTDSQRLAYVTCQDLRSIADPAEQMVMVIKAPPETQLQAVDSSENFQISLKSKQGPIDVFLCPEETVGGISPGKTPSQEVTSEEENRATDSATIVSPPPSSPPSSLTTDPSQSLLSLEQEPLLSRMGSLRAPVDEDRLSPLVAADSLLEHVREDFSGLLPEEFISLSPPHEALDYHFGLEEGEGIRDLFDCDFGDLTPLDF
Chain of Hepatocyte nuclear factor 3-beta (Homo sapiens) (Q9Y261 whole entry, looked up): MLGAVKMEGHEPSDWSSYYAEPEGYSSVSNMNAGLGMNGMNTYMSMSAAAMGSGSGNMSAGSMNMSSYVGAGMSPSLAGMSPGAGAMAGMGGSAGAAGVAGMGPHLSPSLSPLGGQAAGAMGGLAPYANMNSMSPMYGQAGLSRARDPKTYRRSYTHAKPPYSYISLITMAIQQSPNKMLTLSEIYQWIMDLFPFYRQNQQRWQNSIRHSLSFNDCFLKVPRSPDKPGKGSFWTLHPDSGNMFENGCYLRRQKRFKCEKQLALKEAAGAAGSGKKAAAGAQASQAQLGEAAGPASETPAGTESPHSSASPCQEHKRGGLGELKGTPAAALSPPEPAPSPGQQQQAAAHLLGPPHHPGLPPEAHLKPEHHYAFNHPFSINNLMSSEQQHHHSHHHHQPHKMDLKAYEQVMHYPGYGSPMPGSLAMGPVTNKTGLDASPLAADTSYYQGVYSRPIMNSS
Chain of Aryl hydrocarbon receptor (Homo sapiens) (P35869 whole entry, looked up): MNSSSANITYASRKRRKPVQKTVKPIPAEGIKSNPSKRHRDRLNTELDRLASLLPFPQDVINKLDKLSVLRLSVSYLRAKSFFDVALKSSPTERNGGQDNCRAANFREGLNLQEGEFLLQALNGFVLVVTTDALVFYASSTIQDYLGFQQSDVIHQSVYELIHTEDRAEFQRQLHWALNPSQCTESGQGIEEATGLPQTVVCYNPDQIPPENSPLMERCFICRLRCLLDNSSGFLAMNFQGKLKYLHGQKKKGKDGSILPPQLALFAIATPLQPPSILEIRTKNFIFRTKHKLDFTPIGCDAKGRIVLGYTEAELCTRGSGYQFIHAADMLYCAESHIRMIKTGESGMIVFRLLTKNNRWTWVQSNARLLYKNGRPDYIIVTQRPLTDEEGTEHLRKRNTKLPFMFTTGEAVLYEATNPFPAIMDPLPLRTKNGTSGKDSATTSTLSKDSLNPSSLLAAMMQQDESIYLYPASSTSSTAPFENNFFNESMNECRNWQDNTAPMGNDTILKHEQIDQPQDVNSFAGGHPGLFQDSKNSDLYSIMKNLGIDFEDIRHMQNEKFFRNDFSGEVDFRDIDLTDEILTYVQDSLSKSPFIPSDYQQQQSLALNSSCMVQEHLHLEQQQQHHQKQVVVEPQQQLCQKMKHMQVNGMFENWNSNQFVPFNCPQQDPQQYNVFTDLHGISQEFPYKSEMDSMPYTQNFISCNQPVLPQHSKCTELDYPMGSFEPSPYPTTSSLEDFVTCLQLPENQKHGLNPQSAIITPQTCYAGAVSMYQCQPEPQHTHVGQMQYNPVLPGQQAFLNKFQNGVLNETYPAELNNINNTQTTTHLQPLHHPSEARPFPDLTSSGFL

Take `c1ccc(NNc2ccccc2)cc1`: the result in assay [1], in [2], in assay [4], in [5], in [6] and in [7] was inactive. The outcome in assay [8], in assay [9], in [10], in assay [11], in assay [12] and in assay [13] was inactive. For the same molecule, the outcome in assay [14], in assay [15] and in [16] was inactive. In addition, in assay [3], the AC50 is 100 µM (active).
`CCOc1cccc(C2(N3CCN(c4ccccc4)CC3)CCC(C)CC2)c1` (configuration not stated): the call in assay [1], in assay [2], in assay [3], in assay [17], in assay [4] and in assay [5] was inactive. Also, the outcome in assay [6], in [7], in [8], in assay [9], in assay [10] and in assay [11] was inactive. In addition, the outcome in [18], in assay [12], in assay [13], in assay [14], in assay [15] and in assay [16] was inactive.
As for `O=Cc1ccco1`, the result in assay [1], in assay [2], in [3], in assay [17], in assay [4] and in assay [5] was inactive. Also, the molecule was classed as inactive in assay [6], in [7], in [8], in [9], in assay [10] and in assay [11]. Besides, the result in assay [12], in assay [13], in assay [14], in assay [15] and in [16] was inactive.
For the molecule `Clc1ccc(C(c2ccc(Cl)cc2)C(Cl)(Cl)Cl)cc1`, the outcome in assay [1], in assay [17], in assay [4], in assay [5], in [7] and in assay [8] was inactive. Moreover, the outcome in [9], in [10], in [11], in assay [12], in assay [13] and in assay [14] was inactive. The molecule was classed as inactive in assay [15] and in [16]. Further, the AC50 is 30.2 µM (active) in assay [2], 27.6 µM (active) in assay [3] and 51.4 µM (active) in assay [19].
In the case of `Clc1ccc(C(c2ccc(Cl)cc2)C(Cl)Cl)cc1`, the AC50 in assay [1] is 54.5 µM (active); in [2], 52.9 µM (active); in [3], 17.1 µM (active); in assay [4], 54.5 µM (active); in assay [10], 45.1 µM (active); in [18] it was 19.3 µM (active). The results for the concentration at half-maximal activity (AC50) in [12] and in assay [16] were 53.8 µM (active) and 45.9 µM (active), respectively. Further, the call in assay [17], in assay [5], in [7], in assay [8], in assay [9] and in [11] was inactive. The result in assay [13], in [14] and in assay [15] was inactive.
As for `COC(=O)Nc1nc2ccccc2[nH]1`, the molecule was called inactive in assay [1], in assay [2], in [3], in [19], in assay [5] and in assay [6]. The molecule was classed as inactive in [7], in assay [8], in assay [9], in [10], in assay [11] and in assay [12]. Also, the molecule was classed as inactive in assay [13], in assay [14], in assay [15] and in assay [16]. In addition, the concentration at half-maximal activity (AC50) in assay [17] is 13.3 µM (active).

A word on the AC50: it is the concentration giving half of the maximal activity seen.
